Experimental data taken from the supplement of paper PMC7156485.

System: HCC1569
Test: H1.0 immunofluorescence intensity relative to DMSO (% of DMSO); higher = stronger H1.0 induction, active = 140 or more
Conditions: concentration: 10 µM; 24 h
How it was run: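 For HCC1569 and TDF cells, compounds at 10 µM were applied for 24 h at 37 °C in triplicate in 384-well plates. Cells were fixed in 3.7% formaldehyde, stained for H1.0 and with DAPI, and imaged at ×10 over six fields per well. The endpoint, H1.0 nuclear intensity or cell number, is shown as percent of the plate control using the median of replicates. Positional effects were smoothed for HCC1569 only.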
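Also: TDF is a line of transformed human dermal fibroblasts of mesenchymal origin.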

H1.0 immunofluorescence intensity, inactive:
CN(C)C(N)=NCCCC(N)C(=O)O.Cl (centres undefined) [N^G,N^G-Dimethylarginine hydrochloride] 94.5, FC(F)(F)c1cc(NC(=S)Nc2ccc(Br)cc2-c2nn[nH]n2)cc(C(F)(F)F)c1 120, CCCC(CCC)C(N)=O [2-propylpentanamide] 95.6, CCCCCC(O)CCC1C(O)CC(=O)C1CCCCCCC(=O)O (centres undefined) [13,14-Dihydro-prostaglandin E1] 103, COc1cc2nccc(Oc3ccc(NC(=O)Nc4cc(C)on4)c(Cl)c3)c2cc1OC.O [VEGFR Tyrosine Kinase Inhibitor IV] 121, O=c1cc(-c2ccccc2)oc2cc(O)c(O)cc12 [6,7-Dihydroxyflavone] 101, NC(N)=NCc1cccc(I)c1.NC(N)=NCc1cccc(I)c1.O=S(=O)(O)O [m-Iodobenzylguanidine hemisulfate] 98.4, CC(=O)OC1C(=O)C2(C)C(O)CC3OCC3(OC(C)=O)C2C(OC(=O)c2ccccc2)C2(O)CC(OC(=O)C(O)C(NC(=O)c3ccccc3)c3ccccc3)C(C)=C1C2(C)C (centres undefined) [Taxol] 132, O=C(NC(Cc1ccccc1)C(=O)CCl)OCc1ccccc1 [Z-L-Phe chloromethyl ketone] 116
